High-throughput results: PubChem, National Center for Advancing Translational Sciences (NCATS)
LASV entry inh = qHTS for Inhibitors of binding or entry into cells for Lassa Virus; Lassa virus pseudotype entry inhibition, cell reporter; Potency, µM (series often up to 37.9 µM), without a hit: at the highest dose activity change, negative = inhibition, most hits filed as inhibitors; hit rate 1.2% among 300,000; calls by dose curve; tested in HEK293 cells; also: potency is read from the fitted curve at half-maximal effect; nearly all actives have a fitted effect of over 50% in size
HCMV antiviral = qHTS Assay for inhibitors of the human cytomegalovirus (HCMV); HFF cells, HCMV-luciferase reporter, 72 h; hits give low values; activity change, negative = inhibition, % at 57.5 µM; hit rate 4.5% among 410,000; in the data active = activity change below about -60%; inconclusive = no clear call, values can overlap the other calls; inactive = above about -39%
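Inhibition of viral replication was scored as loss of reporter luminescence in HFFs infected with HCMV-luciferase (MOI 1 PFU/cell) for 72 h; compounds tested at 2 doses, normalized to buffer and Salinomycin controls.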
HCV inh = qHTS Assay for Inhibitors of Hepatitis C Virus (HCV) | Huh7.5.1 HCVcc-Cre infection, luciferase reporter, 44 h | Potency, µM (doses to about 41.8 µM), for inactives: at the top dose activity change, negative = inhibition, hits mostly inhibitors | hit rate 3.4% among 340,000; active = well fitted inhibition curve with a large enough effect; inconclusive = small, poorly fitted or top-dose-only effect, or another doubt; inactive = no such curve, though single readings can be large or run the other way; also: potency is read from the fitted curve at half-maximal effect
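Infectious HCV cell culture screen: compound-treated cells (1,000/well, pre-plated 4 h) are infected with HCVcc-Cre at roughly 0.5 moi and grown 44 h. Infection is quantified by luciferase signal after 15 min substrate incubation at room temperature.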
Vaccinia Venus = qHTS for Stage-Specific Inhibitors of Vaccinia Orthopoxvirus: Venus Reporter Primary qHTS; AID 720580, 2013; Vaccinia virus Venus reporter expression, fluorescence; Potency, µM (top dose mostly 36.5 µM), without a hit: at the highest dose activity change, negative = inhibition, actives largely listed as inhibitors; hit rate 0.46% among 330,000; calls by dose curve; tested in A549 cells; also: potency is read from the fitted curve at half-maximal effect; nearly all actives have a fitted effect of over 30% in size
Marburg entry inh = qHTS for inhibitors of binding or entry into cells for Marburg Virus | Marburg virus pseudotyped entry inhibition, cell reporter | Potency, µM (highest dose often 37.8 µM), for the others: top-dose activity change, negative = inhibition, usual class: inhibitors | hit rate 1.8% among 300,000 | AID 540276, 2011; calls by dose curve; tested in HEK293 cells; also: potency is read from the fitted curve at half-maximal effect
Vaccinia mCherry = qHTS for Stage-Specific Inhibitors of Vaccinia Orthopoxvirus: mCherry Reporter Primary qHTS; Vaccinia virus mCherry reporter infection, fluorescence; Potency, µM (top dose mostly 36.5 µM), inactives show top-dose activity change, negative = inhibition, usual class: inhibitors; hit rate 0.63% among 310,000; AID 720579, 2013; calls by dose curve; tested in A549 cells; also: potency is read from the fitted curve at half-maximal effect; nearly all actives have a fitted effect of over 35% in size
The depositor's hits bear a star; i = inactive; ? = inconclusive; nt = no result given; [ ] = remark or other dose. Rows were chosen to be rich in hits. Some 7.8% of all compounds tested hit in one or more screens of this group. % is scaled to controls: 0 for no effect and ±100 for the full control effect.

SMILES	LASV entry inh	HCMV antiviral	HCV inh	Vaccinia Venus	Marburg entry inh	Vaccinia mCherry
COC(=O)Nc1nc(-c2ccccc2)c(C(=O)c2ccccc2)s1	3.2µM*	?	?	?	?	nt
O=C1CN=C(c2ccc(Br)cc2)c2c(sc3c2CCCC3)N1CCN1CCCCC1	nt	-97*	-18%	nt	nt	nt
Cc1cccc2cc(-c3ccccc3)c(-c3ccccc3)c[n+]12	11µM*	-97*	?	-15%	?	0%
COc1ccc(-c2nnc(SCC(=O)N(Cc3ccccc3)C(C)(C)C)o2)cc1OC	?	-95*	?	nt	?	nt
CC1(C)CC(C(=O)N2CCOc3ccc(CN4CCC(Oc5cccnc5)CC4)cc3C2)CCO1 (stereo not drawn)	nt	nt	nt	-17%	nt	-1%
COc1ccc(/C=C2\SC(=S)N(CCC(=O)NCCc3ccc(O)cc3)C2=O)cc1	nt	?	1%	nt	nt	nt
CCCCn1c(SCC(=O)N2c3ccccc3Sc3ccccc32)nc2c1c(=O)n(C)c(=O)n2C	?	3	?	?	11µM*	nt
COC(=O)N[C@@H](/C=C/c1ccccc1)[C@@H](C)[N+](=O)[O-]	nt	nt	nt	nt	2%[14.2 µM]	nt
CCc1nc(N2CCCC2)c(C#N)c2c1CCCC2	18%	-80*	0%	2%	12%	-11%
C/C(=N/NC(=O)c1cccs1)c1ccc(NC(=O)COc2ccc(Cl)cc2)cc1	10µM*	-14	?	10%	?	3%
Cc1ccc(SCc2cc(=O)[nH]c(N3CCN(Cc4ccccc4)CC3)n2)cc1	-11%	-8	6%	-5%	-17%	nt
CCc1cccc2c(C(O)c3c[nH]c4ccccc34)c[nH]c12 (stereo not drawn)	nt	nt	nt	58%	nt	-6%
COc1ccc(-n2ncc3c(SCC(=O)N4CCN(c5ccccc5OC)CC4)ncnc32)cc1	?	-14	13µM*	nt	?	nt
COc1cc(CNCCSc2nnnn2C)ccc1OCc1ccc(C)cc1	?	26	nt	-13%	24%[46.1 µM]	-16%
CC(C)(C)CC(=O)Nc1ccccc1N1CCN(c2ccc(F)cc2)CC1	?	-11	0%	-16%	7.9µM*	-18%
Cc1cc2nc(C)c(-c3nc4ccccc4[nH]3)nc2cc1C	nt	20	nt	nt	nt	nt
CN=c1scc(-c2ccccc2F)n1/N=C/c1ccc[nH]1	?	-99*	-26%	1%	1µM*	-26%
COc1ccc(C(=O)O/N=C(\N)Cc2ccc(Cl)c(Cl)c2)cc1OC	?	18	22µM*	?	?	?
CCc1ccc(NC(=O)CSC2=Nc3ccccc3C3=NC(CC(=O)NCc4ccc5c(c4)OCO5)C(=O)N23)cc1 (stereo not drawn)	12%[46.1 µM]	51	nt	3%	nt	-11%
COC(=O)c1cc2c(C)nn(-c3ccccc3)c2s1	10%	32	6.3µM*	-29%	21%	nt
COc1ccc(/C=N/N=C2/NC(=O)C(CC(=O)NC(C)C)S2)cc1 (stereo not drawn)	?	-24	1%	-10%	7%	-18%
CCCNC(=O)COC(=O)c1ccccc1C(=O)c1ccc(Cl)c([N+](=O)[O-])c1	?	-113*	?	14µM*	3.2µM*	?
CSc1ccc(CCNC(=O)c2cc3n(n2)CCCN(Cc2ccc(C)cc2)C3=O)cc1	-15%[46.1 µM]	-20	nt	-16%	nt	-8%
CCC(=O)N1CCN(c2ccccc2NC(=O)COc2cc(C)ccc2C(C)C)CC1	?	62	10µM*	-25%	?	-4%
Cc1c(Cl)cccc1NC(=O)CSc1nc(=O)n(CCN2CCOCC2)c2c1CCC2	-5%[46.1 µM]	-20	nt	-13%[7.34 µM]	nt	-16%[7.34 µM]
SMILES	LASV entry inh	HCMV antiviral	HCV inh	Vaccinia Venus	Marburg entry inh	Vaccinia mCherry
COc1ccc(NC(=O)/C(Cl)=C(/Cl)S(=O)Cc2ccc(Cl)cc2)cn1 (stereo not drawn)	3.2µM*	-100*	7.9µM*	7.9µM*	?	5.6µM*
COC(=O)/C(C)=C/CC12OC(C)(C)C3CC(C=C4C(=O)c5cc6c(c(CCC(C)(C)Cl)c5OC431)OC1(C)CCC(=C(C)C)C6C1)C2=O (stereo not drawn)	nt	nt	nt	-9%	nt	-18%
COc1ccc([C@H]2CC(=O)C=C(c3ccc(Oc4ccccc4)cc3)C2)cc1OC	nt	-64*	5.6µM*	?	nt	?
CC(=O)N1CC(C)Sc2ccc(S(=O)(=O)NCc3ccc(Cl)cc3)cc21 (stereo not drawn)	nt	0	?	nt	nt	nt
COc1ccccc1CNC(=O)CCc1c(C)nn(-c2ccc(N3CCCC3)nn2)c1C	-9%[46.1 µM]	?	nt	-8%	nt	-9%
Cc1sc(NC(=O)c2ccco2)nc1-c1ccc2c(c1)CC(C)N2C(=O)C1CC1 (stereo not drawn)	9.2µM*	-97*	5µM*	nt	10µM*	nt
O=C(COc1ccccc1)NC1CCS(=O)(=O)C1 (stereo not drawn)	7%	2	11%	nt	0%	nt
C[C@@H]1[C@@H](c2ccccc2)Oc2c(Cl)cccc2S(=O)(=O)N1Cc1cccc(F)c1	-1%[46.1 µM]	nt	nt	nt	nt	nt
CC1=C(C(=O)OCc2ccccc2)C(c2ccccc2OS(=O)(=O)c2ccc([N+](=O)[O-])cc2)NC(=O)N1CCCC(=O)O (stereo not drawn)	nt	14	7%	?	nt	?
CCN(CC)S(=O)(=O)c1cccc(C(=O)N/N=C(\C)c2ccc(O)cc2O)c1	?	-95*	8.9µM*	?	7.9µM*	?
CC(C)(C)c1ccc(CN2N=Nc3ccccc3S2(=O)=O)cc1	11µM*	?	?	?	?	?
O=C1c2ccccc2NC2(c3ccccc3)c3ccccc3-n3nncc3CN12 (stereo not drawn)	nt	9	nt	nt	nt	nt
O=C(CCCCn1c(=O)c2ccccc2n(Cc2ccccc2F)c1=O)NCc1ccccc1Cl	-6%[46.1 µM]	10	nt	-17%	?	-27%
O=C1NC(=NCc2ccccc2)S/C1=C/c1ccc(O)cc1	?	-62*	?	?	?	?
NC(=O)c1nsc(C(=O)N(c2cccc(O)c2)C(C(=O)NC2CCCC2)c2ccc(Cl)cc2)c1N (stereo not drawn)	-15%	-6	-19%	-6%	1%[46.1 µM]	-3%
